Rows were chosen to be rich in hits. Some 4.2% of all compounds tested hit in one or more screens of this group.
hgDAF-12 ag = agonists of H. glycines DAF-12 nuclear receptor; activation, % at 6.8 µM; AID 687014; HEK293 GAL4-hgDAF12 UAS-luciferase reporter, agonist luminescence; normalized to butyrate control; actives 1.8% (n = 370,000);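 active = activation above a cutoff set at the mean of all screened compounds plus 3 SD, cut at about 10% in these data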;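 note: 0% = DMSO wells and 100% = sodium butyrate wells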
DAX1 inh = blocks DAX1 repression of SF-1 activated StAR promoter; HEK293T StAR-luciferase reporter, SF-1/DAX-1 repression relief; inhibition, % at 6.8 µM; actives 1.1% (n = 370,000); AID 652010;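 active = inhibition above the mean over all tested compounds plus 3 SD, cut at about 3.6% in these data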;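 note: 0% = DAX-1 cells with DMSO and 100% = cells lacking DAX-1 with DMSO; higher inhibition means more luminescence from relief of DAX-1 repression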
hcDAF12 agonist = activates DAF-12 receptor from parasite H. contortus. HEK293 hcDAF-12 lit1-tk-luc reporter, luminescence; 0% DMSO, 100% Δ7-dafachronic acid. activation, % at 6.8 µM. actives 1.4% (n = 370,000). AID 652067;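 active = activation above the mean of all tested compounds plus 3 SD, cut at about 5.5% in these data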;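 note: 100% = response to 3 µM Δ7-dafachronic acid high control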
SMARCA2 act = increases SMARCA2 function in MMTV reporter cells. MG213 cells, MMTV-luciferase reporter, dexamethasone, overnight. activation, % at 9.1 µM. actives 1% (n = 370,000). AID 652017; in the data active = activation above about 7.8%;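 note: 0% = vehicle wells and 100% = reference activator wells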
ssDAF-12 act = activates DAF-12 receptor from parasite S. stercoralis. HEK293 ssDAF-12/GRIP1 lit1-tk-luc reporter, luminescence; % of 3 µM dafachronic acid response. activation, % at 6.8 µM. actives 1% (n = 370,000). AID 652126;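 active = activation above the mean over all tested compounds plus 3 SD, cut at about 0.9% in these data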;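 note: 0% = DMSO-only wells and 100% = 3 µM delta7-dafachronic acid wells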
DAX1 inh confirm = NR0B1 (human) inhibition, confirmation. shares compounds with DAX1 inh. HEK293T StAR-promoter luciferase reporter, SF-1/DAX-1 repression. inhibition, % at 6.8 µM. actives 87% (n = 2,400);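 active = inhibition above the average of every tested compound plus 3 SD, cut at about 3.8% in these data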;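 note: 0% = DAX-1 cells with DMSO and 100% = no DAX-1 control cells with DMSO; active compounds raise luminescence by relieving repression of the StAR reporter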
Target sequence (P51843 whole entry, looked up): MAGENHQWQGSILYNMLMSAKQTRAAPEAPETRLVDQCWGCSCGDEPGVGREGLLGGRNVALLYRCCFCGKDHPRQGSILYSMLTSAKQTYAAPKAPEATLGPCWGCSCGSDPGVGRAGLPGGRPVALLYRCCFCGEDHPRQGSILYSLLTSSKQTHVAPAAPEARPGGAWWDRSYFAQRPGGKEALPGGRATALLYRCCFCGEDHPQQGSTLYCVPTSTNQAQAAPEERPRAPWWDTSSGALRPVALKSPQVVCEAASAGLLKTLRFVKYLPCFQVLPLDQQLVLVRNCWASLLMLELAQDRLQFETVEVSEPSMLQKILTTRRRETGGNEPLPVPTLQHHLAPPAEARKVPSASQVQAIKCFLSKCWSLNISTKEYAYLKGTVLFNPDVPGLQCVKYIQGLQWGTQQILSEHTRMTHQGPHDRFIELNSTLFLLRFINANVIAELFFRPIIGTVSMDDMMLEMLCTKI
SF1 AF2mut Luc = nonselective inhibitor or artifact in SF-1 mutant DAX1 counter-screen. shares compounds with DAX1 inh. HEK293 StAR-luciferase, SF-1 AF2 mutant, luminescence. inhibition, % at 6.8 µM. actives 78% (n = 2,400). AID 652136;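 active = inhibition above the mean of all tested compounds plus 3 SD, cut at about 3% in these data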;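 note: 0% = DAX-1 transfected cells with DMSO and 100% = cells without DAX-1 with DMSO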
SMARCA2 conf = SMARCA2 activation, confirmation screen | shares compounds with SMARCA2 act | MG213 cells, MMTV-luciferase with dexamethasone, luminescence, overnight; MG213 cells expressing E1A, Rb sequestered; DMSO wells 0%, reference activator 100% | activation, % at 9.1 µM | actives 30% (n = 3,500);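 active = activation above its plate's cutoff, the mean activation of tested wells plus 3 SD, cut at about 7.9% in these data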
VP16 Luc act = GAL4-VP16 reporter activation counter-screen; actives 41% (n = 3,500); HEK293 GAL4-VP16 pG5luc reporter, luciferase luminescence; scaled: DMSO wells 0%, SAHA wells 100%; activation, % at 9.1 µM; AID 686939; shares compounds with SMARCA2 act;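 active = activation above the solvent-only control well mean plus 3 SD, averaged across control plates, cut at about 5.2% in these data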
LXR ag = counter-screen for hcDAF-12 agonists: agonists of human LXR-beta; shares compounds with hcDAF12 agonist; HEK293 Gal4-LXR tk-luc reporter, luminescence, 24 h; normalized: DMSO 0%, positive control 100%; activation, % at 6.8 µM; 3,400 tested, under 10 active; AID 743027;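 active = mean percent activation of the reporter above a cutoff set as the average over tested compounds plus their standard deviation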
hcDAF12 conf = hcDAF-12 agonism, confirmation assay | shares compounds with hcDAF12 agonist | HEK293 hcDAF-12 lit1-tk-luc reporter, luminescence; % of Δ7-dafachronic acid response | activation, % at 6.8 µM | actives 61% (n = 3,400) | AID 743032;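 active = mean activation across triplicate tests above the threshold derived from the earlier primary screen, cut at about 5.5% in these data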;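 note: 0% = DMSO only wells and 100% = 3 µM Δ7-dafachronic acid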
* = called active by the depositor.

For Cc1cc2c(cc1C)NP(=S)(c1ccccc1)N2 the results were hgDAF-12 ag 19*, DAX1 inh 11*, hcDAF12 agonist 8.0*, SMARCA2 act 9.3*, ssDAF-12 act 1.2*, DAX1 inh confirm 13*, SF1 AF2mut Luc 8.4*, SMARCA2 conf 6, VP16 Luc act 8.3*, LXR ag 2 and hcDAF12 conf 13*.
O=C1NC(=O)[C@]2(Cc3ccccc3N3CCN(c4ccccc4)CC32)C(=O)N1c1ccccc1 (stereo partly specified) was read as hgDAF-12 ag 8, DAX1 inh 1, hcDAF12 agonist 7.6*, SMARCA2 act 0, ssDAF-12 act 1.8*, LXR ag 0 and hcDAF12 conf 0.
Screening Cc1cc(OCC(=O)N2CCCN(C)CC2)ccc1Cl returned hgDAF-12 ag 2, DAX1 inh 5.2*, hcDAF12 agonist 0, SMARCA2 act -1, ssDAF-12 act 0, DAX1 inh confirm 3 and SF1 AF2mut Luc 0.
`O=C1NCN(c2ccccc2)C12CCN(C(c1ccccc1OC(F)(F)F)c1nnnn1-c1ccc3c(c1)OCCO3)CC2` (stereo unspecified) gave hgDAF-12 ag -1, DAX1 inh -2, hcDAF12 agonist -2, SMARCA2 act -6 and ssDAF-12 act -2.
Screening CCCCN1C(=O)NC(=O)C2(Cc3ccccc3N3CCOCC32)C1=O (stereo unspecified) returned hgDAF-12 ag 1, DAX1 inh 0, hcDAF12 agonist 1, SMARCA2 act -2 and ssDAF-12 act -1.
For COC(=O)C1=C(c2ccc(OCc3ccccc3)c(F)c2)C[C@@H]2CC[C@H]1N2C the results were hgDAF-12 ag -3, DAX1 inh -1, hcDAF12 agonist -1, SMARCA2 act -4 and ssDAF-12 act -2.
Screening COC(=O)C1=C(c2ccc(-c3ccccc3)c(F)c2)C[C@@H]2CC[C@H]1N2C(=O)NCCCOC(C)C returned hgDAF-12 ag -4, DAX1 inh -1, hcDAF12 agonist -3, SMARCA2 act -2 and ssDAF-12 act -1.
CCSC(=O)N1CCCCCC1 was read as hgDAF-12 ag 7, DAX1 inh 1, hcDAF12 agonist 0, SMARCA2 act 7.8* and ssDAF-12 act 0.
CC(C)C(NC(=O)OCc1ccccc1)P(=O)(Oc1ccccc1)Oc1ccccc1 (stereo unspecified) was read as hgDAF-12 ag -2, DAX1 inh -2, hcDAF12 agonist -2, SMARCA2 act -2 and ssDAF-12 act -1.
`Cn1c(O)c(C(=Nc2ccccc2)SCc2ccccc2Cl)c(=O)n(C)c1=O` gave hgDAF-12 ag 4, DAX1 inh 0, hcDAF12 agonist 5, SMARCA2 act -4 and ssDAF-12 act -1.
O=C(Nc1nccs1)C(Cl)(Cl)Cl was read as hgDAF-12 ag 0, DAX1 inh 2, hcDAF12 agonist 0, SMARCA2 act -2 and ssDAF-12 act -1.
`C[C@H]1CCC/C=C/[C@@H]2C[C@H](O)C[C@H]2[C@H](O)/C=C/C(=O)O1` gave hgDAF-12 ag -1, DAX1 inh 4.4*, hcDAF12 agonist -3, SMARCA2 act -10, ssDAF-12 act -2, DAX1 inh confirm 10* and SF1 AF2mut Luc 2.
For CN1C(=O)NC(=O)[C@]2(Cc3ccccc3N3CCN(c4ccccc4)CC32)C1=O (stereo partly specified) the results were hgDAF-12 ag 8, DAX1 inh 2, hcDAF12 agonist 4, SMARCA2 act 1 and ssDAF-12 act 0.
Screening CCOC(=O)[C@]12Cc3ccccc3[C@H]1N(C(C)C)C(=O)c1cc(OC)ccc12 returned hgDAF-12 ag -4, DAX1 inh 7.0*, hcDAF12 agonist 0, SMARCA2 act 4, ssDAF-12 act -1, DAX1 inh confirm 6.0* and SF1 AF2mut Luc 16*.
CCOC(=O)[C@]12Cc3c(cc(OC)c(OC)c3OC)[C@H]1N(C(C)C)C(=O)c1ccccc12 was read as hgDAF-12 ag -1, DAX1 inh 5.5*, hcDAF12 agonist 0, SMARCA2 act 2, ssDAF-12 act -1, DAX1 inh confirm 4.6* and SF1 AF2mut Luc 6.4*.
CC/C(=N\Nc1ccccc1)c1c(O)n(C)c(=O)n(C)c1=O was read as hgDAF-12 ag 0, DAX1 inh 0, hcDAF12 agonist 4, SMARCA2 act 1 and ssDAF-12 act -1.
For CCOC(=O)[C@]12Cc3c(cc(OC)c(OC)c3OC)[C@H]1N(C)C(=O)c1cc(OC)ccc12 the results were hgDAF-12 ag 0, DAX1 inh 4.7*, hcDAF12 agonist 2, SMARCA2 act 0, ssDAF-12 act -1, DAX1 inh confirm 9.5* and SF1 AF2mut Luc 14*.
COc1cc(C=C2C(=O)NC(=O)NC2=O)ccc1OCc1ccc([N+](=O)[O-])cc1 was read as hgDAF-12 ag 13*, DAX1 inh 2, hcDAF12 agonist 3, SMARCA2 act 2 and ssDAF-12 act -1.
O=C1OC(c2ccc(Cl)cc2)=N/C1=C\N1CC2CC(C1)c1cccc(=O)n1C2 (stereo unspecified) was read as hgDAF-12 ag 5, DAX1 inh 0, hcDAF12 agonist -1, SMARCA2 act 3 and ssDAF-12 act 1.6*.

Screens (PubChem BioAssay)
